Screening data deposited in PubChem by National Center for Advancing Translational Sciences (NCATS).
SARS PLpro yeast – inhibitors of SARS-CoV papain-like protease in yeast. AID 485353. 0.19% of 330,000 active. S. cerevisiae expressing SARS-CoV PLpro, growth rescue. Potency, µM (series often up to 32.9 µM), hits mostly activators; calls by dose curve; also: nearly all actives have a fitted effect of over 55% in size
AmpC inh no detg – blocks E. coli AmpC beta-lactamase in detergent-free assay. Potency, µM (top dose mostly 57.1 µM), hits mostly inhibitors. AmpC nitrocefin hydrolysis, absorbance 480 nm, 0.0001% Triton. 0.52% of 330,000 active. P00811. AID 485341; also: nearly all actives have a fitted effect of over 20% in size
Target sequence (P00811 whole entry, looked up): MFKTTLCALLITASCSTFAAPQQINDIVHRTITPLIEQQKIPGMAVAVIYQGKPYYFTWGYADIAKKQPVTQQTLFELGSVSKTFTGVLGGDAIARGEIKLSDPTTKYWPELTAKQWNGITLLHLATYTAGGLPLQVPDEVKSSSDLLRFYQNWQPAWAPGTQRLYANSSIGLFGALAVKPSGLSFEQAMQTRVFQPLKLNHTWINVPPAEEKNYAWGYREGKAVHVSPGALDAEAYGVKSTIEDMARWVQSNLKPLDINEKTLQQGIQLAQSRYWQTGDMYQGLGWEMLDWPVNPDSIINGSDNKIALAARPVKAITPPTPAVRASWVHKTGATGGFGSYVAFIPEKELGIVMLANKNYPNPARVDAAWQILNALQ
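AmpC (5.3 nM in the dispensed reagent) in 20 mM phosphate pH 7.0 with 0.01% (detergent screen) or 0.0001% Triton X-100 was preincubated with compounds for 15 min at room temperature. Nitrocefin was then added from an 800 uM solution, and hydrolysis was followed at 480 nm.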
AmpC inh detg – inhibitors of E. coli AmpC beta-lactamase with detergent; Potency, µM (doses to about 114 µM), most hits filed as inhibitors; 0.041% of 370,000 active; AmpC hydrolysis of nitrocefin, absorbance 480 nm, 0.01% Triton; AID 485294; P00811; also: nearly all actives have a fitted effect of over 25% in size
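AmpC (5.3 nM in the dispensed reagent) in 20 mM phosphate pH 7.0 with 0.01% (detergent screen) or 0.0001% Triton X-100 was preincubated with compounds for 15 min at room temperature. Nitrocefin was then added from an 800 uM solution, and hydrolysis was followed at 480 nm.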
Cycloheximide cs – affects cycloheximide protein synthesis inhibition readout, counter-screen; cell reporter, cycloheximide protein synthesis inhibition counterscreen; max response, %; 12% of 300,000 active; AID 2314; in the data active = max response mostly above about 13%, no sharp cut-off; inactive = mostly below about 14%; also: read at 38.3 µM for the half of the compounds with a filed dose
AMA1-RON2 inh – inhibitors of Plasmodium falciparum AMA1-RON2 interaction | AlphaScreen AMA1-biotinylated RON2 peptide binding | Potency, µM (series often up to 58.2 µM), actives largely listed as inhibitors | 0.2% of 360,000 active | AID 720542; also: nearly all actives have a fitted effect of over 45% in size
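AMA1 (3D7) with his tag at 25 nM final met compounds first, then biotinylated RON2 peptide at 25 nM; detection used donor plus acceptor beads, 10 µg/mL apiece, read by AlphaScreen after 30 min at room temperature.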
Shiga inhibitor – Shiga toxin inhibition. 9.2% of 290,000 active. Vero cells, Shiga toxin protein synthesis inhibition reporter. inhibition, % at 38.7 µM; in the data active = inhibition mostly above about 28%, no sharp cut-off; inactive = mostly below about 43%
Numbers stand for hits. Only a selection was taken, and hits are over-represented in it overall. Unless noted, calls follow the shape of the dose curve; as a rule, active = well fitted curve in the direction sought with a large enough effect; inconclusive = small, poorly fitted or top-dose-only effect, or another doubt; inactive = no such curve, though single readings can be large; an effect the other way counts as inactive or inconclusive.

O=C(Nc1ccc(F)cc1)c1ccc2nc[nH]c2c1 was read as SARS PLpro yeast inactive, AmpC inh no detg inactive, AmpC inh detg inconclusive, Cycloheximide cs 30, AMA1-RON2 inh inactive and Shiga inhibitor 46.
`CC(C)(C)c1cnnn1-c1ccc(NC(=O)c2ccc3c(c2)OCO3)cc1` gave SARS PLpro yeast inactive, AmpC inh no detg inactive, AmpC inh detg inactive, Cycloheximide cs 12.8, AMA1-RON2 inh inactive and Shiga inhibitor 27.9.
Screening C[C@]12c3[nH]c4cc(-c5ccco5)ccc4c3CCN1C(=O)[C@@H](CC(=O)NCCCn1ccnc1)C[C@@H]2C(=O)N1CCCCC1 returned SARS PLpro yeast inactive, AmpC inh no detg inactive and AMA1-RON2 inh inconclusive.
Cc1nc2ccc(C(=O)N/N=C/c3ccccc3O)cc2[nH]1 was read as SARS PLpro yeast inactive, AmpC inh no detg inactive, AmpC inh detg inactive, Cycloheximide cs 44, AMA1-RON2 inh inactive and Shiga inhibitor 84.
For O=P(O)(O)/C=C(\Cl)c1ccccc1 the results were SARS PLpro yeast inactive, AmpC inh no detg inactive, AmpC inh detg inactive, Cycloheximide cs inactive, AMA1-RON2 inh inactive and Shiga inhibitor inactive.
O=C(N/N=C/c1ccc(F)cc1)c1cc(-c2ccc3c(c2)OCO3)n[nH]1 was read as SARS PLpro yeast inactive, AmpC inh no detg inactive, AmpC inh detg inactive, Cycloheximide cs inactive, AMA1-RON2 inh inactive and Shiga inhibitor inactive.
Screening NNc1ccc(Cl)c(C(=O)O)c1 returned SARS PLpro yeast inactive, AmpC inh no detg inactive, AmpC inh detg inactive, Cycloheximide cs 36, AMA1-RON2 inh inactive and Shiga inhibitor 96.
For Cc1cc(NC(=S)NC(=O)CC(C)C)ccc1Br the results were SARS PLpro yeast inactive, AmpC inh no detg inactive, AmpC inh detg inactive, Cycloheximide cs 32.3, AMA1-RON2 inh inactive and Shiga inhibitor 114.6.
COCCn1c(=NC(=O)c2ccc3c(c2)OCO3)c(C#N)cc2c(=O)n3cccc(C)c3nc21 was read as SARS PLpro yeast inactive, AmpC inh no detg inactive, AmpC inh detg inactive, Cycloheximide cs inactive and Shiga inhibitor inactive.
`CCOC(=O)N1CCN(C(=O)CSCC(=O)Nc2nc(-c3ccccc3)cs2)CC1` gave SARS PLpro yeast inactive, AmpC inh no detg inactive, AmpC inh detg inconclusive, Cycloheximide cs inactive, AMA1-RON2 inh inactive and Shiga inhibitor 30.
`CCOc1ccc2[nH]c3c(NCC(C)C)ncnc3c2c1` gave SARS PLpro yeast inactive, AmpC inh no detg inactive, AmpC inh detg inactive, Cycloheximide cs 33, AMA1-RON2 inh inactive and Shiga inhibitor 59.
`COc1ccc2cc(CNc3ccc(C)cc3)c(=O)n(CC(=O)Nc3cccc(Cl)c3C)c2c1` gave AmpC inh detg inactive.
`COCCNC(=S)NNC(=O)c1cccs1` gave SARS PLpro yeast inactive, AmpC inh no detg inactive, AmpC inh detg inactive, Cycloheximide cs inactive, AMA1-RON2 inh inactive and Shiga inhibitor inactive.
For CCn1c(=O)c2c(nc3n2CC(C)CN3CCc2ccccc2)n(C)c1=O (centres undefined) the results were SARS PLpro yeast inactive, AmpC inh no detg inactive, AmpC inh detg inconclusive, Cycloheximide cs inactive, AMA1-RON2 inh inactive and Shiga inhibitor inactive.
`Cc1ccc2[nH]c(=O)c3cc(C(=O)N(C)Cc4ccco4)sc3c2c1` gave SARS PLpro yeast inconclusive, AmpC inh no detg inactive, AmpC inh detg inconclusive, Cycloheximide cs 23.3, AMA1-RON2 inh inactive and Shiga inhibitor inactive.
Screening O=C(/C=C/c1ccc([N+](=O)[O-])cc1)c1cccs1 returned SARS PLpro yeast inactive, AmpC inh no detg inactive, AmpC inh detg inactive, Cycloheximide cs inactive, AMA1-RON2 inh inactive and Shiga inhibitor inactive.
CC(C)(C)OC(=O)N/N=C\c1ccc(OC(=O)c2cccs2)cc1 was read as SARS PLpro yeast inactive, AmpC inh no detg inactive, AmpC inh detg inactive, Cycloheximide cs inactive, AMA1-RON2 inh inactive and Shiga inhibitor 97.
O/N=C(\c1ccccn1)C1CC1c1ccccc1 (centres undefined) was read as SARS PLpro yeast inactive, AmpC inh no detg inactive, AmpC inh detg inactive, Cycloheximide cs inactive, AMA1-RON2 inh inactive and Shiga inhibitor inactive.
Screening Cc1ccc(NC(=S)NC2CC3CCC(C2)N3Cc2ccco2)cc1C (centres undefined) returned SARS PLpro yeast inactive, AmpC inh no detg inactive, AmpC inh detg inactive, Cycloheximide cs inactive, AMA1-RON2 inh inactive and Shiga inhibitor inactive.
`O=C1CC(N2CCN(Cc3ccc4c(c3)OCO4)CC2)C(=O)N1c1ccccc1` (centres undefined) gave SARS PLpro yeast inactive, AmpC inh no detg inactive, AmpC inh detg inactive, Cycloheximide cs inactive, AMA1-RON2 inh inactive and Shiga inhibitor inactive.
Screening Cc1nc2sc3c(c2c(=O)n1NC(=O)CCBr)CCCC3 returned SARS PLpro yeast inactive, AmpC inh no detg inactive, AmpC inh detg inactive, Cycloheximide cs inactive, AMA1-RON2 inh inactive and Shiga inhibitor inactive.
